# Reference: the supplement of paper PMC6555819
# Legend:
# Assay in all cases: PBM binding z-score (relative to random genomic background probes); higher = stronger binding; sequences stand for … in GC…GCGATTGACAGCGTAGAATGAAGG
# [1] = test system: FXR:RXRa (NR concentration 270 nM, RXRa partner concentration 90 nM)
# In short: (§1)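 Custom Agilent 4×180K protein-binding microarrays carried double-stranded probes, each with a 34-nt variable region. These regions held direct-repeat seeds, single-nucleotide variants, half-site ablations and random human genomic background sequences. Ligand-free nuclear receptor dimers were incubated on the arrays for 1 h, antibodies against each partner (one per run) detected binding, and scanned fluorescence was regression-normalized. Binding z-scores take the random background probes as reference.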
# [2] = test system: LXRa:RXRa (NR concentration 270 nM, RXRa partner concentration 90 nM)
# In short: as §1
# [3] = test system: LXRa homodimer (NR concentration 270 nM)
# In short: as §1
# [4] = test system: LXRb:RXRa (NR concentration 270 nM, RXRa partner concentration 90 nM)
# In short: as §1
# [5] = test system: LXRb homodimer (NR concentration 270 nM)
# In short: as §1
# [6] = test system: PPARa:RXRa (NR concentration 270 nM, RXRa partner concentration 90 nM)
# In short: as §1
# [7] = test system: PPARg:RXRa (NR concentration 180 nM, RXRa partner concentration 90 nM)
# In short: as §1
# [8] = test system: PPARg:RXRa 270nM:90nM, anti-RXR (NR concentration 270 nM, RXRa partner concentration 90 nM)
# In short: as §1
# [9] = test system: PPARg:RXRa 30nM:10nM, anti-RXR (NR concentration 30 nM, RXRa partner concentration 10 nM)
# In short: as §1
# [10] = test system: PPARg:RXRa 90nM:30nM, anti-RXR (NR concentration 90 nM, RXRa partner concentration 30 nM)
# In short: as §1
# [11] = test system: PPARg:RXRa DBDmut IVT, anti-RXR (DBD mutation: RXRa K156A/R161A, NR concentration 270 nM, RXRa partner concentration 90 nM)
# In short: as §1
# [12] = test system: PPARg:RXRa IVT, anti-PPARg (NR concentration 270 nM, RXRa partner concentration 90 nM)
# In short: as §1
# [13] = test system: PPARg DBDmut:RXRa IVT, anti-PPARg (DBD mutation: PPARg1 K132A/R137A, NR concentration 270 nM, RXRa partner concentration 90 nM)
# In short: as §1
# [14] = test system: PPARg DBDmut IVT, anti-PPARg (DBD mutation: PPARg1 K132A/R137A, NR concentration 270 nM)
# In short: as §1
# [15] = test system: PPARg homodimer (NR concentration 180 nM)
# In short: as §1
# [16] = test system: PXR:RXRa (NR concentration 270 nM, RXRa partner concentration 90 nM)
# In short: as §1
# [17] = test system: PXR homodimer (NR concentration 270 nM)
# In short: as §1
# [18] = test system: RARa:RXR (NR concentration 270 nM, RXRa partner concentration 90 nM)
# In short: as §1
# [19] = test system: RARa homodimer (NR concentration 270 nM)
# In short: as §1
# [20] = test system: RARb:RXRa (NR concentration 270 nM, RXRa partner concentration 90 nM)
# In short: as §1
Sequence,PBM binding z-score [1],PBM binding z-score [2],PBM binding z-score [3],PBM binding z-score [4],PBM binding z-score [5],PBM binding z-score [6],PBM binding z-score [7],PBM binding z-score [8],PBM binding z-score [9],PBM binding z-score [10],PBM binding z-score [11],PBM binding z-score [12],PBM binding z-score [13],PBM binding z-score [14],PBM binding z-score [15],PBM binding z-score [16],PBM binding z-score [17],PBM binding z-score [18],PBM binding z-score [19],PBM binding z-score [20]
CGTACAAGGTCAATGCTAGGTCAGTGAAAGCATT,7.34,6,2.7,4.55,1.54,5.5,5.12,5.6,2.08,4.22,4.05,4.92,0.909,0.378,5.84,5.07,2.03,6.46,2.18,5.33
CGTCAAAGTTCCAGGTAACGTAACAGAAAGCAGC,-0.0989,-0.25,-0.161,0.0165,0.0494,0.154,0.501,0.0886,-0.125,0.0621,0.434,0.748,-0.578,0.351,0.169,0.0635,-0.218,0.268,0.632,0.351
CGTCCAAGGTCAATGATAGGTCAGTGAAAGCATT,6.83,6,2.8,4.83,0.895,5.41,3.87,4.8,1.74,3.35,3.37,3.61,0.384,-0.272,6.66,5.17,1.58,6.7,1.7,5.31
CCTTACGGGTCACTAGGTTATAGCACGACGAGCG,4.41,3.03,0.136,2.64,-0.31,5.02,6.65,5.97,3.03,4.94,4.54,5.69,1.5,0.896,2.59,2.84,-0.213,3.7,0.907,3.7
ACTAGTAGTTGAGACGAGGGCAACCGATAGGTTG,0.415,0.0058,-0.401,-0.109,-0.494,0.237,0.537,-0.227,-0.398,-0.329,-0.0209,0.386,-0.147,-0.849,-0.115,1.63,0.115,0.6,0.181,0.978
CTCGAAAGGTCGTGCTCAGGTGGGTATACCAAAC,5,3.41,0.337,3.41,0.396,4.5,2.17,3.18,0.828,1.96,0.456,1.65,0.375,0.179,1.84,3.14,0.555,3.84,0.327,3.9
TCTTGTAGATCGACAGGAGGTTAAGAAAGATCGA,-0.239,0.869,-0.338,0.656,-0.423,0.999,-0.276,1.14,2.24,1.55,0.885,0.145,0.496,0.679,-0.189,0.501,-0.189,0.459,-0.333,0.401
AGAACGAGGGCAAAGAGTTGATAGCACGGGTGGC,0.422,0.331,-0.368,-0.152,-0.712,1.78,1.8,2.07,0.549,1.55,3.36,2.41,0.499,-0.21,0.413,1.77,4.76,0.09,-0.299,2.11
AGAACGTGGGCACGCTGAGTTGATAGCAGAGTAG,-0.602,-0.538,-0.448,-0.8,-1.22,-0.462,0.523,-0.265,-0.225,-0.405,-0.231,-0.143,0.109,-0.419,-0.518,-0.542,-0.719,-0.528,-0.906,-0.0707
